In the supplement of paper PMC6897291:

System: RIVA
Assay: growth inhibition by drug alone (1 - RLU/untreated control) (fraction); higher = stronger inhibition
Conditions: 177Lu-lilotomab satetraxetan 0 ug/ml
Method: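 RIVA (RI-1) ABC-DLBCL cells were pretreated or not for 18 h with 0.5 ug/ml 177Lu-lilotomab satetraxetan (600 MBq/mg), washed and seeded (3000 cells/well) on 384-well plates pre-printed with the Selleck Cambridge Cancer Compound library. Viability was read by RealTime-Glo luminescence on days 3-6 after seeding. Effect = 1 - RLU/mean RLU of the 48 untreated no-drug control wells per plate; Bliss score = (M-E)/(1-Fa).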

| SMILES | growth inhibition by drug alone (10 nM, time (day): 3) | growth inhibition by drug alone (10 nM, time (day): 4) | growth inhibition by drug alone (10 nM, time (day): 5) | growth inhibition by drug alone (10 nM, time (day): 6) | growth inhibition by drug alone (100 nM, time (day): 3) | growth inhibition by drug alone (100 nM, time (day): 4) | growth inhibition by drug alone (100 nM, time (day): 5) | growth inhibition by drug alone (100 nM, time (day): 6) |
| --- | --- | --- | --- | --- | --- | --- | --- | --- |
| C=CC[C@@H]1/C=C(\C)C[C@H](C)C[C@H](OC)[C@H]2O[C@@](O)(C(=O)C(=O)N3CCCC[C@H]3C(=O)O[C@H](/C(C)=C/[C@@H]3CC[C@@H](O)[C@H](OC)C3)[C@H](C)[C@@H](O)CC1=O)[C@H](C)C[C@@H]2OC [FK-506 (Tacrolimus)] | 0.737 | 0.636 | 0.618 | 0.602 | 0.867 | 0.796 | 0.777 | 0.783 |
| Cc1ccc(C(=O)Nc2ccc(CN3CCN(C)CC3)c(C(F)(F)F)c2)cc1C#Cc1cnc2cccnn12 | -0.13 | -0.226 | -0.275 | -0.383 | 0.59 | 0.607 | 0.6 | 0.53 |
| COc1cc(Nc2ncc(F)c(Nc3ccc4c(n3)N(COP(=O)(O)O)C(=O)C(C)(C)O4)n2)cc(OC)c1OC | -0.112 | -0.134 | -0.185 | -0.286 | -0.0605 | -0.0606 | -0.107 | -0.168 |
| NC(=O)c1ccc2nc(-c3ccc(Oc4ccc(Cl)cc4)cc3)[nH]c2c1 | -0.00863 | -0.0511 | -0.0793 | -0.24 | -0.111 | -0.096 | -0.133 | -0.184 |
| Cc1cc(Nc2cc(N3CCN(C)CC3)nc(/C=C/c3ccccc3)n2)n[nH]1 | -0.27 | -0.286 | -0.318 | -0.447 | -0.354 | -0.347 | -0.369 | -0.539 |
